From the supplement of paper PMC10849652
The full data set covers some 7,900 targets. This sample favours those with a hit. About 0.6% of all pairs of compound and target were hits. A number with no mark means an inactive call.

Compound: c1cn2cc(-c3ccc4cn[nH]c4c3)nc(Nc3ccc(N4CCOCC4)cc3)c2n1 [entospletinib]
Test: log2 fold change, soluble protein after heating vs DMSO (PISA); higher = thermal stabilisation; K562 cells, 10 uM, 30 min; active = over 0.2 and 3.5 SD of the protein, either way, in both replicates (recomputed)
Outline: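 Quantification of soluble protein used TMTpro 16plex LC-MS/MS, with channel sums equalised. Samples were the supernatant after 21,000xg for 90 min of pooled aliquots from K562 cells (2×10^6 cells/mL) treated with 10 μM compound for 30 min, heated for 3 min over 48°C-58°C, and extracted in PBS with 0.5% NP-40 at 4°C. Values, from duplicates, describe thermal stability against control samples on a log2 fold-change scale.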

Sequence of UniProt P28070 (P28070 whole entry, looked up): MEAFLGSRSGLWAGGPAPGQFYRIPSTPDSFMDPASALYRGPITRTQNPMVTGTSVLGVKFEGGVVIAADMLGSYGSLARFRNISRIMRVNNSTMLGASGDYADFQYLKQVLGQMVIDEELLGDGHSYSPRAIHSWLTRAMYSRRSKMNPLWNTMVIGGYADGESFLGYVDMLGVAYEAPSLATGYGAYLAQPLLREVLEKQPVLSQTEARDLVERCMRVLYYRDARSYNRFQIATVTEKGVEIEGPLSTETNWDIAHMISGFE
Sequence of UniProt P48426 (P48426 whole entry, looked up): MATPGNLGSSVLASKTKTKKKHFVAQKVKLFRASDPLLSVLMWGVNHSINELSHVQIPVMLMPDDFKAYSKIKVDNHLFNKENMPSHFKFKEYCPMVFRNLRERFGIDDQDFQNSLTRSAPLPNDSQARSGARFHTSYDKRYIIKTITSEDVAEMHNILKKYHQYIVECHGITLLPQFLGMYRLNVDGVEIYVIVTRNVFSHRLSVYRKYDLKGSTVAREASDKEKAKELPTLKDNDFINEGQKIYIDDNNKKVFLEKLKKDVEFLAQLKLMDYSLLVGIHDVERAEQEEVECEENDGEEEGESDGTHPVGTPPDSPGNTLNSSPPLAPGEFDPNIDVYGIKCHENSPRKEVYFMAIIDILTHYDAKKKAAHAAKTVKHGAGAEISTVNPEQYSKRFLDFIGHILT
Sequence of UniProt O14974 (O14974 whole entry, looked up): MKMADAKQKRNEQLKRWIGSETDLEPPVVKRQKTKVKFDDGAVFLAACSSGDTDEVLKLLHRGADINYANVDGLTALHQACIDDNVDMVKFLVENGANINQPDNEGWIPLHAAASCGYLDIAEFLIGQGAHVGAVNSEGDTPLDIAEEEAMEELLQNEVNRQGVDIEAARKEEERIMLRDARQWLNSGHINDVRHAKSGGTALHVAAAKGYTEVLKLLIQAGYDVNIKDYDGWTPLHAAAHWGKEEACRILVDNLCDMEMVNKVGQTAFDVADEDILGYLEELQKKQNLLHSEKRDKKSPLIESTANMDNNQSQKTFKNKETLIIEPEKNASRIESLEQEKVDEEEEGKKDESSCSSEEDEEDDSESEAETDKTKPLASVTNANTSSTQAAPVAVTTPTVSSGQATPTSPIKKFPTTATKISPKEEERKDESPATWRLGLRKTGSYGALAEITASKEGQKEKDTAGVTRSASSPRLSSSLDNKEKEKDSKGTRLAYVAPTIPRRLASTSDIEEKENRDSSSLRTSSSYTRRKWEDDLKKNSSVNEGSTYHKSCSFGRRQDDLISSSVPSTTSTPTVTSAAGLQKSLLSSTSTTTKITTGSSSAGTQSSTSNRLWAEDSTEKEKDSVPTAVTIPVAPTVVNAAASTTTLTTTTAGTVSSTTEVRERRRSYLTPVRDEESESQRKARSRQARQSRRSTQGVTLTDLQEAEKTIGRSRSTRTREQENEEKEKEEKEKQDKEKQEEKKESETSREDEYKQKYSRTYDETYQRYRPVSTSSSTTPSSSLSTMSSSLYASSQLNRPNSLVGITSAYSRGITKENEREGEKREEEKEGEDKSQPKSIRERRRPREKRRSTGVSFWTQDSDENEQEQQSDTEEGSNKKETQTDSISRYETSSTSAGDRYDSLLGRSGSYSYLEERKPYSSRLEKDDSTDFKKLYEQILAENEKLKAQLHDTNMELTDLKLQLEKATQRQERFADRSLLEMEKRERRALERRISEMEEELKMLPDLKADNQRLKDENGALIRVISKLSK
Sequence of UniProt O15162 (O15162 whole entry, looked up): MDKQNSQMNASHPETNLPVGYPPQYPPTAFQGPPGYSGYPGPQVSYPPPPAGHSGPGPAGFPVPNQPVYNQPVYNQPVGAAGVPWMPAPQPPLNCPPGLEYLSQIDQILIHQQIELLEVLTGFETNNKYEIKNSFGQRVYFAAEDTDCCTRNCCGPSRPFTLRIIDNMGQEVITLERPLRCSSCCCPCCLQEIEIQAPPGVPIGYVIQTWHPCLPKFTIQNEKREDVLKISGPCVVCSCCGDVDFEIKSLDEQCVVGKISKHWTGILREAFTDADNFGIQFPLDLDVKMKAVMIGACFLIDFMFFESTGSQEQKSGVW
Sequence of UniProt Q32M88 (Q32M88 whole entry, looked up): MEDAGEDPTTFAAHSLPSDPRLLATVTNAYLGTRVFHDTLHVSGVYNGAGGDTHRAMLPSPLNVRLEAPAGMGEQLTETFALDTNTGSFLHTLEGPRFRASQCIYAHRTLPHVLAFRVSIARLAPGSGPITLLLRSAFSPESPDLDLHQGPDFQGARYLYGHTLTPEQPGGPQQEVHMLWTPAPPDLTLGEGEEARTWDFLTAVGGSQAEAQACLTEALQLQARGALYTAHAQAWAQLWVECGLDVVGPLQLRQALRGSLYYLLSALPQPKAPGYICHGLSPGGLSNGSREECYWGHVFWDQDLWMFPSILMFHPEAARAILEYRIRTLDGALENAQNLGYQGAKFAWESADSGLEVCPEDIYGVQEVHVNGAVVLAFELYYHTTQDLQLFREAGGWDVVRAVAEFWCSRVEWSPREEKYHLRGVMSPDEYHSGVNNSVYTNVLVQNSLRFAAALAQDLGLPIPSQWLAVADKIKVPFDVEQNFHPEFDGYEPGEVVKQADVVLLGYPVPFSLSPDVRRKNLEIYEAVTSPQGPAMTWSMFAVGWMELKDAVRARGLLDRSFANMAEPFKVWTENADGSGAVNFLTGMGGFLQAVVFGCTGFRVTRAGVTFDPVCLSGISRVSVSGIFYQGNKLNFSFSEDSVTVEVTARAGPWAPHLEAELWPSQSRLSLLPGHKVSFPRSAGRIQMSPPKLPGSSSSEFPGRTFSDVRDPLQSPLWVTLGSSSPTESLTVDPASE
Sequence of UniProt Q05209 (Q05209 whole entry, looked up): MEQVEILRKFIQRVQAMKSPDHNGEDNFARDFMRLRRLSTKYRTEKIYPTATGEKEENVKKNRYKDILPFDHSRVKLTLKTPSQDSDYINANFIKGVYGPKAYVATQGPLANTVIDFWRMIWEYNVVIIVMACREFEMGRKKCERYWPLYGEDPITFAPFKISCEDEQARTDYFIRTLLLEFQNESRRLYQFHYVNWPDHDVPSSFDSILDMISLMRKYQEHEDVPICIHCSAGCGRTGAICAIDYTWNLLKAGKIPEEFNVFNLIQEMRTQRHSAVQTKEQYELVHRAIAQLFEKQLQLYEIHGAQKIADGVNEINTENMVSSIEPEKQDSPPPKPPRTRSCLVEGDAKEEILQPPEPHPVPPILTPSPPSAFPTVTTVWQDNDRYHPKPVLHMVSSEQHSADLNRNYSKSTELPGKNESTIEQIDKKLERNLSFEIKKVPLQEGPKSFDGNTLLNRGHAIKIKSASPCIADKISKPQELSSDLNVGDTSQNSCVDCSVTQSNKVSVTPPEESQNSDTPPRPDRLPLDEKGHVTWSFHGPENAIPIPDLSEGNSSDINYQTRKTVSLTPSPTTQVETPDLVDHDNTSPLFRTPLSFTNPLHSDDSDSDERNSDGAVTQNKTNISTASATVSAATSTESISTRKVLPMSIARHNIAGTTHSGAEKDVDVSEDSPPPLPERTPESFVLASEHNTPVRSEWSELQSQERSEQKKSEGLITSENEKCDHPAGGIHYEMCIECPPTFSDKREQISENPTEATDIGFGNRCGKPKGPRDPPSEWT
Sequence of UniProt Q969N2 (Q969N2 whole entry, looked up): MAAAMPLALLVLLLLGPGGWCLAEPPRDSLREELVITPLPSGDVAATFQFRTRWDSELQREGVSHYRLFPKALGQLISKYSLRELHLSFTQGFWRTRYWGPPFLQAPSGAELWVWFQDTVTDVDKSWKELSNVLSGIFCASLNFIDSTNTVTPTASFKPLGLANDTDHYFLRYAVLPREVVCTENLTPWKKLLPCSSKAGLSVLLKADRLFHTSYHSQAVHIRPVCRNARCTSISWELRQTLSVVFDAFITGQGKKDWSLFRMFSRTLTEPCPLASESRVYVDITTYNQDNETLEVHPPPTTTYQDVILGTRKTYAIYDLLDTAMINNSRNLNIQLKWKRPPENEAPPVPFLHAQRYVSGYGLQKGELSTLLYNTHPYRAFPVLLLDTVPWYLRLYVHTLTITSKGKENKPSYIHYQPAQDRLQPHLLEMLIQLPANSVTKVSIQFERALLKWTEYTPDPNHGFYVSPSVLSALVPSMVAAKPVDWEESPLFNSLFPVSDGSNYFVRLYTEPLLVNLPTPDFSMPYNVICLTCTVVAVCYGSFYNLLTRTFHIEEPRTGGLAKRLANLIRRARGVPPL
Sequence of UniProt P49642 (P49642 whole entry, looked up): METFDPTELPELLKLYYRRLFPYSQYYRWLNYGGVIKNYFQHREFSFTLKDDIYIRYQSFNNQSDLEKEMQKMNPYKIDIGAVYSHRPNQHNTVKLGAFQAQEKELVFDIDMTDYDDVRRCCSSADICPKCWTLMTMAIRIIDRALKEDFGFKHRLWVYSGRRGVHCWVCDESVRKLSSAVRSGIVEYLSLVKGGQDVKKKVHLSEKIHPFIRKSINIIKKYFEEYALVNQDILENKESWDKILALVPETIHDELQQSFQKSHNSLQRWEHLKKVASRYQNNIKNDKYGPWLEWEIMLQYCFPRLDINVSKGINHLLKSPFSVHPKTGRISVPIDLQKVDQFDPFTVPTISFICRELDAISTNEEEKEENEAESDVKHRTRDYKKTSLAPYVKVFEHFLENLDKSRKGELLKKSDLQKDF
Sequence of UniProt P28072 (P28072 whole entry, looked up): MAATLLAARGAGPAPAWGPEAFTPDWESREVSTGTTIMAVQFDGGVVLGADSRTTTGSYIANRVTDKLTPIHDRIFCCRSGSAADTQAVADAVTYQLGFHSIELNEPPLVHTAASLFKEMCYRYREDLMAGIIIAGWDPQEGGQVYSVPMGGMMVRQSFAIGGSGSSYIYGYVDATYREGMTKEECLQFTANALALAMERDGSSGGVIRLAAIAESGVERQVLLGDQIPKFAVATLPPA

Target | log2 fold change
PGGHG (UniProt Q32M88) | 0.023
PSMB4 (UniProt P28070) | -0.009
PTPN12 (UniProt Q05209) | -0.041
PRPSAP2 (UniProt O60256) | -0.008
PIP4K2A (UniProt P48426) | -0.049
PLSCR1 (UniProt O15162) | -0.045
PIGG (UniProt Q5H8A4) | -0.034
PSMB6 (UniProt P28072) | 0.008
QKI (UniProt Q96PU8) | 0.065
PRIM1 (UniProt P49642) | 0.062
PPIL2 (UniProt Q13356) | -0.027
PIGT (UniProt Q969N2) | -0.018
PPP1R12A (UniProt O14974) | -0.045
PUM1 isoform 3 (UniProt Q14671) | 0.045
